# Laboratory results from article PMC5540273 (PLoS ONE, 2017).
# System: PIK3C2G
# Conditions: concentration: 1 μM, replicates: in singlicate; n = 1
# 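Further: KINOMEscan kinase panel screen.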
row,Compound,%Inh [%]
1,Cl.Cl.NC(CNC(=O)c1cc(Br)c(-c2ccnc3[nH]ccc23)s1)c1ccccc1 (stereo not drawn) [GSK1322949],0
2,Cl.Cl.NCC(NC(=O)c1cc(-c2cccnc2)c(-c2ccnc3[nH]ccc23)s1)c1ccccc1 (stereo not drawn) [GSK1323434],0
3,CC(C)c1nc(-c2ccc(F)c(NS(=O)(=O)c3c(F)cccc3F)c2)c(-c2ccnc(Nc3ccc(N4CCOCC4)nc3)n2)s1 [GSK1804250],0
4,CC(=O)Nc1cn2nc(Oc3cccc(NC(=O)c4cccc(C(F)(F)F)c4)c3)ccc2n1,0
5,COc1cc(Nc2nccc(N3CCC(NS(=O)(=O)c4ccc(NC(C)=O)cc4)CC3)n2)cc(OC)c1OC [GSK1379825],9
6,Cn1cc(-c2cnc(N)c3c(-c4ccc5c(c4)CCN5C(=O)Cc4ccccc4)csc23)cn1 [GSK2593074],35
7,Cc1ccc(NC(=O)c2ccnc(N3CCCCC3)c2)cc1-c1ccc(C(=O)NCC2CC2)cc1 [GW775610],0
8,CCn1cnc2c(NCc3ccccc3)ncnc21 [SKF-96418],0
9,Cc1ccc(NC(=O)c2cccc(N3CCCCC3)c2)cc1-c1ccc(C(=O)NCC2CC2)cc1 [GSK1917008],45
10,COc1ccc(NC(=O)c2ccoc2)cc1-c1ccc(C(=O)NCC2CC2)cc1 [GW810437],0
11,COc1cccc(CC(=O)N2CCc3cc(-c4cn(C)c5ncnc(N)c45)ccc32)c1 [GSK2608899],0
12,CN1CCN(Cc2ccc(NC(=O)Nc3ccc(N(C)c4ccnc(Nc5ccc(CS(C)(=O)=O)cc5)n4)cc3)cc2)CC1.Cl [GW827654],6
